Bioassay records: PubChem, National Center for Advancing Translational Sciences (NCATS)
CRE Fsk mod = alters forskolin-stimulated CRE reporter signaling in CHO cells | actives 2.5% (n = 71,000) | CHO CRE-bla reporter (cAMP response element driving beta-lactamase), forskolin EC10, beta-lactamase ratio | AID 662 | Potency, µM (highest dose often 38.2 µM), for the others: at the highest dose activity change, negative = inhibition, actives largely listed as activators; active means well fitted activation curve with a large enough effect in the signal ratio, with a control signal flat, not every such curve was filed as active; inconclusive means small, poorly fitted or top-dose-only effect, or effect the other way, or a change in a side signal; the % refers to the signal ratio; further: potency means the concentration at half of the fitted maximal effect; % of control where 0% means no effect
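AC50 values, positive or negative, reflect shifts in EC10 NKH 477-induced CRE-bla reporter activity in CHO cells. Incubation lasted 3 h at 37 °C before CCF4 substrate (2 h, room temperature) and ratiometric 460/530 nm reading.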
A350 autofl = A350 region autofluorescence. Compound autofluorescence, 340/450 nm, Alexa 350 dye-equivalents; stronger effect = higher value. max dye-equivalent concentration, M. actives 11% (n = 59,000); in the data active means max dye-equivalent concentration above about 10 nM; inconclusive means mostly about 1.1 nM to 9.6 nM
HADH2 inhib = HADH2 (human) dehydrogenase inhibition. Q99714. recombinant HADH2, NADH fluorescence, beta-hydroxybutyryl-CoA. Potency, µM (titrated, usually from 57.1 µM), inactives show at the top dose activity change, negative = inhibition, hits mostly inhibitors. actives 3.4% (n = 73,000); further: potency means the concentration at half of the fitted maximal effect; on the % scale 0 is the no-effect control and ±100 the full control effect; nearly all actives have a fitted effect of over 60% in size
Target sequence (Q99714 whole entry, looked up, one chain of several): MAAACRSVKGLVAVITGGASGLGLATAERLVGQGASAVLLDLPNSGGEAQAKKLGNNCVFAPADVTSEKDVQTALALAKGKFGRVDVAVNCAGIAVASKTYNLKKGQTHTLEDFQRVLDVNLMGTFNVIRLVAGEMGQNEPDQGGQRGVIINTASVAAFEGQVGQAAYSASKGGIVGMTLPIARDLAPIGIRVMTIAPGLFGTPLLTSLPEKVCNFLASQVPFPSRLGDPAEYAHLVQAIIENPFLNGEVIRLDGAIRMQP
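Buffer 100 mM Tris-HCl pH 9.0/0.01% Tween-20; HADH2 20 nM; NAD+ 1 mM; beta-hydroxybutyryl-CoA 90 uM (all final). 15 min cpd preincubation, RT.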
HSD17B inh = HSD17B dehydrogenase inhibition; recombinant HSD17B10, NADH fluorescence kinetic; Potency, µM (top dose mostly 57.1 µM), without a hit: top-dose activity change, negative = inhibition, usual class: inhibitors; actives 7.6% (n = 75,000); AID 893;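 further: the protocol describes HADH2 (HSD17B10) and not the HSD17B4 of the title; potency means the concentration at half of the fitted maximal effect; on the % scale 0 is the no-effect control and ±100 the full control effect; nearly all actives have a fitted effect of over 70% in size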
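Activity followed as NADH fluorescence increase (ex 360, em 450 nm) every 30 seconds for 4 min, using final 90 uM beta-hydroxybutyryl CoA and 1 mM NAD+. Recombinant His-tagged enzyme, 20 nM, pH 9.0 Tris buffer, 15 min compound preincubation.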
4-MU autofl = compound fluoresces in the 4-MU spectral region; compound autofluorescence, 340/450 nm, 4-MU equivalents; stronger effect = higher value; actives 11% (n = 59,000); max dye-equivalent concentration, M; in the data active means max dye-equivalent concentration above about 10 nM; inconclusive means mostly about 1.1 nM to 9.6 nM
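Compounds in 100 mM Tris, pH 8.0, sat 15 min at room temperature before fluorescence was read at 340 nm excitation/450 nm emission; a per-plate six-point 4-MU standard curve converted signals to dye-equivalent concentration at each compound concentration.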
AID923 = qHTS Assay for Allosteric/Competitive Inhibitors of Caspase-1: Spectroscopic Profiling in AFC Spectral Region; compound fluorescence, AFC spectral region (405/520 nm); Potency, µM (highest dose often 57.5 µM), without a hit: at the top dose fluorescence increase, actives largely listed as activators; actives 1.1% (n = 75,000); AID 923, 2007; further: potency means the concentration at half of the fitted maximal effect; 0% is about no effect
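Titrations up to 57 uM read every 20 sec for 3 min (405/520 nm) with 50 nM caspase 1 and 5 uM Ac-WEHD-AFC, pH 7.5 HEPES buffer. Fluorescence-vs-time intercept gave baseline, scaled against on-plate AFC standard.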
An asterisk follows results filed as active; [ ] = remark or other dose. A selection: hits, their analogues and other compounds. The true share with any hit is near 14%. Unless noted, the call rests on the fitted dose curve; in most records, active means well fitted curve in the direction sought with a large enough effect; inconclusive means small, poorly fitted or top-dose-only effect, or another doubt; inactive means no such curve, though single readings can be large; an effect the other way counts as inactive or inconclusive.

Results for CN[C@@H](CC(C)C)C(=O)N[C@@H]1C(=O)N[C@H](CC(N)=O)C(=O)N[C@@H]2C(=O)N[C@H]3C(=O)N[C@H](C(=O)N[C@H](C(=O)O)c4cc(O)cc(O)c4-c4cc3ccc4O)[C@H](O)c3ccc(c(Cl)c3)Oc3cc2cc(c3O[C@H]2O[C@@H](CO)[C@@H](O)[C@@H](O)[C@@H]2O[C@@H]2C[C@](C)(N)[C@H](O)[C@H](C)O2)Oc2ccc(cc2Cl)[C@@H]1O ?
CRE Fsk mod: -3%[17.1 µM]; A350 autofl: inactive; HADH2 inhib: 1%[25.6 µM]; HSD17B inh: 3%[25.6 µM]; 4-MU autofl: inactive; AID923: -1%[25.7 µM]

Results for CCOC(=O)COc1ccc2c(c1)C(=O)CC(C)(c1cccnc1)O2 (centres undefined) ?
CRE Fsk mod: inconclusive; A350 autofl: 2.1e-06M*; HADH2 inhib: 126%; HSD17B inh: 32µM*; 4-MU autofl: 1.5e-06M*; AID923: 18%

Results for CCCCNC(=O)c1cn(C)c2ccc(S(=O)(=O)N3CCOCC3)cc2c1=O ?
CRE Fsk mod: -14%; A350 autofl: inactive; HADH2 inhib: 7%; HSD17B inh: 11%; 4-MU autofl: inactive; AID923: 0%

How did OB(O)c1ccc(Cl)s1 do in these assays?
HADH2 inhib: -2%; HSD17B inh: 10%; AID923: 0%

How did C[C@@H](CCc1ccc(O)cc1)NCCc1ccc(O)c(O)c1 do in these assays?
CRE Fsk mod: inconclusive; A350 autofl: inactive; HADH2 inhib: 0.13µM*; HSD17B inh: 0%; 4-MU autofl: inactive; AID923: 0%

How did CCn1c2ccc(CC(=O)O)cc2c2cc(CC(=O)O)ccc21 do in these assays?
CRE Fsk mod: 20%; A350 autofl: inconclusive; HADH2 inhib: 3%; HSD17B inh: 25µM*; 4-MU autofl: inconclusive; AID923: 0%

What do the screens show for `COc1cccc(CN2CCN(c3ncccn3)CC2)c1`?
CRE Fsk mod: inconclusive; HADH2 inhib: 6%[11.4 µM]; HSD17B inh: -5%; AID923: 0%

Results for COc1cc(N)c(Cl)cc1C(=O)CCC1CCN(CCNS(C)(=O)=O)CC1 ?
CRE Fsk mod: -4%; HADH2 inhib: 1%; HSD17B inh: 6%; AID923: 2%

Results for O=C(NC1CCCC1)c1sc(=S)n2c1[nH]c(=O)c1ccccc12 ?
CRE Fsk mod: inconclusive; A350 autofl: inactive; HADH2 inhib: 25µM*; HSD17B inh: inconclusive; 4-MU autofl: inactive; AID923: 0%

How did O=C(O)/C=C\c1cnc[nH]1 do in these assays?
CRE Fsk mod: 1%; A350 autofl: inactive; HADH2 inhib: 12%; HSD17B inh: 4%; 4-MU autofl: inactive; AID923: -1%

How did c1ccc(CN2CCC3(CC2)SSC2(CCN(Cc4ccccc4)CC2)SS3)cc1 do in these assays?
CRE Fsk mod: -13%[7.6 µM]; A350 autofl: inactive; HADH2 inhib: inconclusive; HSD17B inh: -2%[11.4 µM]; 4-MU autofl: inactive; AID923: -2%[11.5 µM]

How did CC1CCCc2sc3nc(NCc4ccco4)n4ncnc4c3c21 (centres undefined) do in these assays?
CRE Fsk mod: inconclusive; A350 autofl: 1.9e-08M*; HADH2 inhib: inconclusive; HSD17B inh: inconclusive; 4-MU autofl: 1.5e-08M*; AID923: 0%

Results for CS(=O)(=O)c1nc(-c2cccs2)cc(C(F)(F)F)n1 ?
CRE Fsk mod: inconclusive; A350 autofl: 1.1e-07M*; HADH2 inhib: 13µM*; HSD17B inh: 25µM*; 4-MU autofl: 1.1e-07M*; AID923: -1%

How did COc1ccc(C(=O)N2CCC3(CC2)CN(c2ncccn2)C3)cc1 do in these assays?
CRE Fsk mod: -4%; A350 autofl: inactive; HADH2 inhib: inconclusive; HSD17B inh: 32µM*; 4-MU autofl: inactive; AID923: 4%

What do the screens show for `Cc1noc(C)c1C(=O)N1CCN(CCc2ccccc2)CC1`?
CRE Fsk mod: inconclusive; A350 autofl: 1.9e-08M*; HADH2 inhib: 2%; HSD17B inh: 6%; 4-MU autofl: 1.7e-08M*; AID923: -1%

What do the screens show for `COc1ccc(S(=O)(=O)NCc2ccc(C(=O)N3CCN(c4ccccn4)CC3)cc2)cc1`?
CRE Fsk mod: inconclusive; A350 autofl: inactive; HADH2 inhib: 3%; HSD17B inh: -2%; 4-MU autofl: inactive; AID923: -1%

Results for COc1cccc(C(c2sc3ncnn3c2O)N2CCN(C(=O)c3ccco3)CC2)c1 (centres undefined) ?
CRE Fsk mod: 8%; HADH2 inhib: -28%; HSD17B inh: 32µM*; AID923: -3%

What do the screens show for `CN1CCc2cccc3c2C1Cc1ccc(O)c(O)c1-3` (centres undefined)?
HSD17B inh: 20µM*; AID923: 1%

What do the screens show for `C#CCCCO/N=C1/C[C@@H](O)[C@@H](O)[C@@H]2[C@@H]3C(=O)N(Cc4ccccc4)C(=O)[C@H]3CC[C@@H]12`?
HADH2 inhib: -4%[11.4 µM]; HSD17B inh: 0%[11.4 µM]; AID923: 0%[11.5 µM]

How did O=c1nc(-c2ccccc2)c2cc(Cl)ccc2[nH]1 do in these assays?
CRE Fsk mod: -2%; A350 autofl: 2.4e-07M*; HADH2 inhib: 12%; HSD17B inh: 32µM*; 4-MU autofl: 2.8e-07M*; AID923: 16%

Results for O=C1C[C@@H](O)[C@@H](O)[C@H]2[C@@H]3C(=O)N(C4CCCCC4)C(=O)[C@@H]3CC[C@H]12 ?
HADH2 inhib: -5%[11.4 µM]; HSD17B inh: 1%[11.4 µM]; AID923: 0%[11.5 µM]

Results for COc1ccc(-c2nc(CS(=O)CC(=O)NCCCN3CC(C)CC(C)C3)c(C)o2)cc1OC (centres undefined) ?
CRE Fsk mod: 8%; A350 autofl: inactive; HADH2 inhib: -7%; HSD17B inh: 25µM*; 4-MU autofl: inactive; AID923: 0%

What do the screens show for `COc1ccccc1OCc1nc(C#N)c(NCc2ccco2)o1`?
CRE Fsk mod: -10%; A350 autofl: inactive; HADH2 inhib: -8%; HSD17B inh: -3%; 4-MU autofl: inactive; AID923: -1%

How did C=CCn1c(SCC(=O)OC)nc2sc3c(c2c1=O)CCN(C)C3 do in these assays?
A350 autofl: 6.2e-08M*; 4-MU autofl: 5.1e-08M*

How did C[C@H](O)[C@H](O)[C@@H](O)c1cnc2nc(N)[nH]c(=O)c2n1 do in these assays?
CRE Fsk mod: -1%; A350 autofl: 5.3e-07M*; HADH2 inhib: 25µM*; 4-MU autofl: 5.2e-07M*

How did CCOC(=O)C1CSC(Cc2ccc(OCc3ccc([N+](=O)[O-])cc3)cc2)N1 (centres undefined) do in these assays?
HADH2 inhib: inconclusive; HSD17B inh: -14%; AID923: -1%

How did CCn1c(=O)c(C(=O)Nc2cccnc2)c(O)c2ccccc21 do in these assays?
CRE Fsk mod: 14%; A350 autofl: inconclusive; HADH2 inhib: 7%; HSD17B inh: 3%; 4-MU autofl: inconclusive; AID923: -2%

How did C[C@@H]1C[C@H](OC(=O)[C@@H](O)c2ccccc2)CC(C)(C)N1C do in these assays?
CRE Fsk mod: -5%[17.1 µM]; A350 autofl: inactive; HADH2 inhib: 10%[25.6 µM]; HSD17B inh: 2%[25.6 µM]; 4-MU autofl: inactive; AID923: 9%[25.7 µM]

What do the screens show for `C/C=C/C=C/C=O`?
CRE Fsk mod: inconclusive; HADH2 inhib: -12%; HSD17B inh: -4%; AID923: 4%
